The values that follow come from PubChem BioAssay (NCI).

Test systems include HCT-15 colon; HT29 colon; SNB-75 CNS; SNB-19 CNS; U251 CNS; PC-3 prostate; SK-MEL-5 melanoma; UACC-62 melanoma; SK-MEL-28 melanoma; SK-MEL-2 melanoma; EKVX NSCLC; SN12C renal; UO-31 renal; TK-10 renal; ACHN renal; CAKI-1 renal; A498 renal; CCRF-CEM leukemia; MOLT-4 leukemia; LOX IMVI melanoma.
Common to all, as to test: NCI-60 one-dose screen, 48 h (100 = growth as untreated, 0 = no growth, -100 = all killed)
Common to all, as to details: 10 µM unless noted

About 83,000 compounds went through this panel and 20% of them were active in at least one assay; those are over-represented in the sample as a whole.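 Cells were grown in 96-well plates and exposed to the test compound at a single concentration for 48 hours; results are reported as percent growth, with values below 10 considered active.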 Unmarked numbers belong to inactive results. The source made the active and inactive calls.

For the compound `COc1ccc(C(O)c2cc3c(N)c(C(=O)Nc4ccc(Cl)cc4)sc3nc2C)cc1` (stereo not drawn), the growth was 12.3% in the assay on HCT-15 colon; -6.54% (active) in the assay on HT29 colon; -22.5% (active) in the assay with SNB-75 CNS; 37.2% with SNB-19 CNS; 20.2% with U251 CNS; 21.4% in the assay on PC-3 prostate. In addition, the growth is 15.4% in the assay on SK-MEL-5 melanoma; 17.3% in the assay with UACC-62 melanoma; 59.6% in the assay with SK-MEL-28 melanoma; 37.1% with SK-MEL-2 melanoma; 37% with EKVX NSCLC; 34.6% with SN12C renal. The growth in the assay with UO-31 renal was 37%; in the assay on TK-10 renal, 42.4%; with ACHN renal it was 35.6%; in the assay with CAKI-1 renal it was 25.2%; in the assay with A498 renal it was -5.66% (active); in the assay on CCRF-CEM leukemia it was 8.15% (active). Moreover, the growth with MOLT-4 leukemia is 15.5%.
Turning to `Cc1ccc(C2CC(c3cccc(Nc4ccncc4)c3)=NN2c2cc(Cl)cc(Cl)c2)cc1` (stereo not drawn), the growth in the assay on HCT-15 colon was -65.6% (active); in the assay with HT29 colon, -7.29% (active); with SNB-75 CNS, 70.2%; in the assay on SNB-19 CNS it was 84.9%; in the assay with U251 CNS it was -48.8% (active); in the assay with PC-3 prostate, 33.8%. Besides, the growth with SK-MEL-5 melanoma was 68.8%; with UACC-62 melanoma, 99.4%; in the assay on LOX IMVI melanoma, -87.3% (active); with SK-MEL-28 melanoma, -72.7% (active); in the assay on SK-MEL-2 melanoma, 96.4%; in the assay on EKVX NSCLC, 77.3%. For the same compound, the growth is 51.8% with UO-31 renal; 72.7% with TK-10 renal; -38.8% (active) with CAKI-1 renal; 77.6% in the assay on A498 renal; 7.28% (active) with CCRF-CEM leukemia.
For `Cc1c2c(cc[n+]1Cc1ccccc1)c1ccc(OCC3CCCCC3)cc1n2CC1CCCCC1`, the growth in the assay with HCT-15 colon was -81.7% (active); in the assay with HT29 colon, -79% (active); with SNB-75 CNS, -87.3% (active); with SNB-19 CNS, -90.7% (active); in the assay with U251 CNS, -92.5% (active); in the assay on PC-3 prostate, -75.8% (active). Besides, the growth in the assay with SK-MEL-5 melanoma is -100% (active); in the assay with UACC-62 melanoma, -94% (active); in the assay on LOX IMVI melanoma it was -95.6% (active); in the assay with SK-MEL-28 melanoma, -95.8% (active); in the assay on SK-MEL-2 melanoma it was -86.5% (active); with SN12C renal, -91.9% (active). Besides, the growth with UO-31 renal was -93.1% (active); with TK-10 renal it was -93.6% (active); in the assay on ACHN renal it was -100% (active); in the assay on CAKI-1 renal, -92.5% (active); in the assay with A498 renal it was -97.4% (active); in the assay with CCRF-CEM leukemia, -36.2% (active). Moreover, the growth with MOLT-4 leukemia is -64.5% (active).
As for `O=S(=O)(c1cccc(NC2=Nc3cccc4cccc2c34)c1)N1CCCC1`, the growth in the assay with HCT-15 colon is 60.4%; in the assay on HT29 colon, 67.4%; in the assay with SNB-75 CNS it was 73.3%; in the assay with SNB-19 CNS, 77.8%; in the assay with U251 CNS, 65.7%; in the assay with PC-3 prostate it was 52.4%. Besides, the growth was 44.7% in the assay with SK-MEL-5 melanoma; 51.7% with UACC-62 melanoma; 66.7% in the assay with LOX IMVI melanoma; 81.4% with SK-MEL-28 melanoma; 75.2% in the assay with SK-MEL-2 melanoma; 62% with EKVX NSCLC. In addition, the growth is 67.5% in the assay on UO-31 renal; 66.9% with ACHN renal; 78% with CAKI-1 renal; 75.1% in the assay on A498 renal; 41.7% in the assay on CCRF-CEM leukemia; 57% with MOLT-4 leukemia.
As for `CN1CCN(Cc2ccc(NC(=O)c3cncc(C#Cc4cnccc4C(F)(F)F)c3)cc2C(F)(F)F)CC1`, the growth was 70.2% in the assay with HCT-15 colon; 23.5% with HT29 colon; 89% in the assay on SNB-75 CNS; 103% in the assay with SNB-19 CNS; 78.4% in the assay with U251 CNS; 80.4% in the assay with PC-3 prostate. Moreover, the growth in the assay with SK-MEL-5 melanoma is 75.1%; in the assay with UACC-62 melanoma it was 89.9%; in the assay on LOX IMVI melanoma it was 20.9%; in the assay on SK-MEL-28 melanoma, 56.6%; in the assay on SK-MEL-2 melanoma, 73.4%; with SN12C renal, 75.7%. Further, the growth is 67.2% with UO-31 renal; 109% with TK-10 renal; 75.8% in the assay with ACHN renal; 93.8% in the assay with CAKI-1 renal; 78.4% in the assay with A498 renal; 82.9% in the assay on CCRF-CEM leukemia. In addition, the growth with MOLT-4 leukemia is 45.7%.
In the case of `Clc1ccc(C2CC(c3cccc(Nc4ccncc4)c3)=NN2c2ccc(Cl)cc2)cc1` (stereo not drawn), the growth in the assay with HCT-15 colon is -71.6% (active); in the assay with HT29 colon, -5.47% (active); in the assay with SNB-75 CNS it was 70.7%; in the assay on SNB-19 CNS, 67.8%; in the assay with U251 CNS, -49.7% (active); in the assay on PC-3 prostate it was 17%. In addition, the growth was 33.8% in the assay with SK-MEL-5 melanoma; 98% in the assay on UACC-62 melanoma; -92.3% (active) in the assay with SK-MEL-28 melanoma; 85.8% with SK-MEL-2 melanoma; 72.3% with EKVX NSCLC; 39.6% with SN12C renal. For the same compound, the growth is 4.62% (active) with UO-31 renal; 50.5% in the assay with TK-10 renal; -66.6% (active) with ACHN renal; -59.6% (active) in the assay with CAKI-1 renal; 72.1% in the assay with A498 renal; 2.88% (active) in the assay on CCRF-CEM leukemia. The growth with MOLT-4 leukemia is -5.2% (active).
For the compound `COc1ccc(Nc2nc(N)nc3c2CCc2occc2-3)cc1`, the growth in the assay on HCT-15 colon is 92%; in the assay with HT29 colon, 87%; with SNB-75 CNS, 95%; with SNB-19 CNS it was 99.4%; in the assay with U251 CNS, 103%; in the assay with PC-3 prostate, 90.4%. Besides, the growth with SK-MEL-5 melanoma is 94.6%; in the assay on UACC-62 melanoma, 93.9%; in the assay on LOX IMVI melanoma, 93.1%; with SK-MEL-28 melanoma, 106%; in the assay on SK-MEL-2 melanoma it was 106%; in the assay with SN12C renal it was 99.5%. For the same compound, the growth in the assay with UO-31 renal was 83.7%; in the assay on TK-10 renal it was 121%; in the assay with ACHN renal, 104%; with A498 renal, 98.2%; with CCRF-CEM leukemia it was 97.3%; in the assay on MOLT-4 leukemia it was 94.3%.
Turning to `COC(=O)Nc1nc2ccc(C(=O)c3cccc(I)c3)cc2[nH]1`, the growth in the assay with HCT-15 colon was 11.8%; with HT29 colon, 2.12% (active); in the assay with SNB-75 CNS it was -15.3% (active); in the assay with SNB-19 CNS, 33.6%; in the assay with U251 CNS, 13.6%; in the assay with PC-3 prostate, 20.9%. Besides, the growth in the assay on SK-MEL-5 melanoma was -33.9% (active); with UACC-62 melanoma, 24.8%; with LOX IMVI melanoma it was 16.6%; with SK-MEL-28 melanoma, 49.4%; in the assay on SK-MEL-2 melanoma, 12.1%; in the assay on SN12C renal it was 23.3%. Also, the growth is 28.8% in the assay on UO-31 renal; 42.4% in the assay on TK-10 renal; 17.5% in the assay on ACHN renal; 5.37% (active) in the assay with CAKI-1 renal; -15.3% (active) with A498 renal; 5.32% (active) in the assay with CCRF-CEM leukemia. Moreover, the growth in the assay with MOLT-4 leukemia is 19.1%.
